PubChem BioAssay (Tox21)
Results filed as inconclusive are left out. Active and inactive are the calls of the source. Calls come from the whole dose curve; as a rule, active = well fitted cell-killing curve with a large enough effect in the repeat runs; inconclusive = weak or mixed curves, or effect the other way; inactive = no such curve, though single readings can be large or run the other way.

Experiment: qHTS assay to identify small molecule antagonists of the retinoid-related orphan receptor gamma (ROR-gamma) signaling pathway - cell viability counter screen (AID 1159520); note: nearly all actives have a fitted effect of over 50% in size
Settings: Tet-on RORgamma CHO cells viability, ATP luminescence, 16 h; series mostly up to 92.4 µM; activity, negative = cytotoxicity: at the top concentration
Description: U.S. Tox21 Program National Center for Advancing Translational Sciences [NCATS] NIH Chemical Genomics Center [NCGC] U.S. Environmental Protection Agency [EPA] National Institutes of Environmental Health Sciences [NIEHS] National Toxicology Program [NTP] U.S. Food and Drug Administration [FDA] Tox21 Assay Overview: Nuclear steroid hormone receptors are involved in many biological processes including inflammatory responses, cell proliferation, and apoptosis. Environmental factors or compounds disrupting these nuclear receptor pathways and gene expression may promote susceptibility to immunotoxicants and autoimmune diseases. One important group of these expression factors are the retinoid-related orphan receptors. To assess compounds that may interfere with the retinoid-related orphan receptor gamma (ROR-gamma) transcription factor, a cell-based luciferase assay was used. The CHO cell-based assay utilizes a TET-inducible ROR expression factor and ROR response element-LUC reporter gene. Reporter gene activity was induced using Doxycycline Hyclate and measured after 16 hr incubation. Tet-on ROR gamma CHO cells were used to screen against the Tox21 10K compound library for cytotoxicity by measuring the viability of the cells based on the quantitation of the ATP.
Tox21 Assay Protocol Summary: Tet-on ROR gamma CHO cells were dispensed at 1,000 cells in 4 uL of culture medium per well into white wall/solid bottom 1536-well plates using a Multidrop Combi (Thermo Scientific, Waltham, MA) dispenser. Following incubation at 37 C and 5% CO2 for 4 hr, 23 nL of compounds dissolved in DMSO, positive controls or DMSO only were transferred by a Pintool station (Kalypsys, San Diego, CA) and after 2 hr incubation at 37 C, one ul of 1 uM (final concentration) of Doxycycline Hyclate was added to all the wells by using a Flying Reagent Dispenser (FRD) (Aurora Discovery, San Diego, CA). After 16 hr incubation at 37 C and 5% CO2, 5 uL of CellTiter-Glo reagent (Promega Corporation, Madison, WI) was added to each assay plate using FRD. After 30 min incubation at room temperature, luminescence was quantified on a ViewLux plate reader (Perkin Elmer, Waltham, MA).
% is set by controls: 0 for no effect and ±100 for the full control effect.

Row | SMILES | activity, negative = cytotoxicity
1 | COCCOC(=O)C1=C(C)NC(C)=C(C(=O)OC(C)C)C1c1cccc([N+](=O)[O-])c1 (stereo not given) | -1.95% [at 42.5 µM] (inactive)
2 | CCCCOCCOC(=O)COc1nc(Cl)c(Cl)cc1Cl | -2.34% (inactive)
3 | CC(=O)/C=C/C1C(C)=CCC(C)C1(C)C (stereo not given) | 3.11% (inactive)
4 | Nc1cccc(O)c1 | -11% (inactive)
5 | O=C(O)c1ccc(Cl)cc1Cl | 0.0119% (inactive)
6 | C=C(C)C(=O)OCC(C)(C)COC(=O)C(=C)C | -2.81% (inactive)
7 | ClCCCl | 3.57% (inactive)
8 | CC(C)(C)c1n[nH]c(=S)n(N)c1=O | 2.8% (inactive)
9 | FC(F)(F)c1ccccc1-n1ccnc1 | -0.692% [at 42.5 µM] (inactive)
10 | Cc1ccccc1C(=O)Nc1ccc(C(=O)N2CCCC(N(C)C)c3ccccc32)cc1 (stereo not given) | -9.56% [at 42.5 µM] (inactive)
11 | CC(C(=O)O)c1ccc2c(c1)CC(=O)c1ccccc1S2 (stereo not given) | 1.47% [at 42.5 µM] (inactive)
12 | CC(C)=O | 5.67% (inactive)
13 | Cc1ccc(S(=O)(=O)O)c(C)c1 | 10.9% (inactive)
14 | Cc1ccc2c(c1)OCC(=O)CO2 | 0.736% (inactive)
15 | C[C@H](N)[C@H](O)c1cccc(O)c1 | 1.95% [at 42.5 µM] (inactive)
16 | CC(C)NCC(O)COc1ccc(COCCOC(C)C)cc1 (stereo not given) | -0.351% [at 42.5 µM] (inactive)
17 | CC(C)CC(=O)O | -1.28% (inactive)
18 | NS(=O)(=O)c1cc2c(cc1Cl)CN(C1CCCCC1)C2=O | 0.139% [at 42.5 µM] (inactive)
19 | CC(C)c1ccc2cc(C(C)C)ccc2c1 | 3.4% (inactive)
20 | O=C(/N=N/C(=O)OCc1ccccc1)OCc1ccccc1 | 1.92% (inactive)

Row | SMILES | activity, negative = cytotoxicity
21 | CC/C=C\CC1=C(C)CCC1=O | -4.68% (inactive)
22 | O=S(O)(O)=S | 8.82% [at 8.39 µM] (inactive)
23 | CC(C)NCC(O)COc1cccc2[nH]ccc12 (stereo not given) | -3.73% [at 42.5 µM] (inactive)
24 | CCCCCCOc1ccccc1C(N)=O | -1.35% [at 42.5 µM] (inactive)
25 | OC[C@H](Cc1cccc(O)c1)[C@H](CO)Cc1cccc(O)c1 | 5.65% (inactive)
26 | O=C(NCCc1c[nH]c2ccccc12)c1cccnc1 | 0.954% [at 42.5 µM] (inactive)
27 | CC(C)OC(=O)CCCCC(=O)OC(C)C | 1.95% (inactive)
28 | CCCOC(OCCC)OCCC | 2.79% (inactive)
29 | Cc1ccccc1OCC(O)CO (stereo not given) | -3.86% [at 42.5 µM] (inactive)
30 | C=C(C)C1CCC(C)(O)CC1 (stereo not given) | -10% (inactive)
31 | CC(=C(CCOC(=O)C(C)C)SSC(CCOC(=O)C(C)C)=C(C)N(C=O)Cc1cnc(C)nc1N)N(C=O)Cc1cnc(C)nc1N | 3.67% [at 42.5 µM] (inactive)
32 | CCCCC(CC)COCCO (stereo not given) | -4.82% (inactive)
33 | O=C(CCN1CCN(CCO)CC1)N1c2ccccc2Sc2ccc(C(F)(F)F)cc21 | 0.373% [at 42.5 µM] (inactive)
34 | CC(C)CCCC(C)(C)O | 11.3% (inactive)
35 | CC[C@H](C)C(=O)O[C@H]1C[C@H](O)C=C2C=C[C@H](C)[C@H](CC[C@@H](O)C[C@@H](O)CC(=O)O)[C@H]21 | 1.45% (inactive)
36 | CC(C)=CCOC(=O)c1ccccc1 | -10.2% (inactive)
37 | CC(=O)NCCCCCC(=O)O | -2.36% [at 42.5 µM] (inactive)
38 | CN1C(C)(C)CCCC1(C)C | -0.663% [at 42.5 µM] (inactive)
39 | C[Si](C)(C)C | 9.4% (inactive)
40 | CCCC(=O)C(C)=O | 5.46% (inactive)
